From PubChem BioAssay (NCATS) come the findings set out here.

Molecules are shown by their SMILES. Inconclusive results are not listed. Where a call stands in place of a potency, no number is given. Calls of active or inactive are those of the source. The call rests on the fitted dose curve; in most records, active means well fitted curve in the direction sought with a large enough effect; inconclusive means small, poorly fitted or top-dose-only effect, or another doubt; inactive means no such curve, though single readings can be large or run the other way.

Metallo-beta-lactamase type 2 (Klebsiella pneumoniae), sequence (C7C422 whole entry, looked up): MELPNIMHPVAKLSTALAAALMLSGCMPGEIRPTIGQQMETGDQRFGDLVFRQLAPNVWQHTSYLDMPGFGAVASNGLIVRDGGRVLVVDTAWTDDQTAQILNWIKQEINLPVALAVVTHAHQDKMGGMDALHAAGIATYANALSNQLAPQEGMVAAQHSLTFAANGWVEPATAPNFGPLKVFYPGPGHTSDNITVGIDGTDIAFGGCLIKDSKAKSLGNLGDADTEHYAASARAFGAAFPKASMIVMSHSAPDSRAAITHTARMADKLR

This assay addresses Metallo-beta-lactamase type 2 (Klebsiella pneumoniae) (UniProt C7C422). The assay can be described thus: qHTS to identify inhibitors of the New Delhi Metallo-beta-lactamase (NDM): assay validation screen against the NCATS LOPAC Collection (AID 1794843).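 Further: nitrocefin turnover by NDM-1 measured as 485 nm absorbance at plateau.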 As to conditions: NDM-1 enzyme, nitrocefin hydrolysis, absorbance 485 nm; series mostly up to 38.4 µM. An excerpt: Assay Submitter (PI): James Inglese Ph.D., Patricia Dranchak Ph.D., Mahesh Aitha Ph.D.
Assay Development and Screening Technology Laboratory (ADST)
National Center for Advancing Translational Sciences (NCATS), Rockville, MD
National Institute of Health (NIH), Bethesda, Maryland
The metallo-beta-lactamases (MBL) are a main antibiotic resistance mechanism evolved by bacteria. There is an urgent clinical need for MBL inhibitors to mitigate this growing threat. To support a machine-based learning study, qHTS has been used to experimentally test inhibitors identified by prediction tools.
PROTOCOL TABLE (as described by Inglese et al., 2007)
SEQUENCE No. (e.g., 1, 2, 3, etc.); […] (e.g., enzyme, Incubation, Reagent, etc.); VALUE; DESCRIPTION
1; NDM-1; 4 uL of 3 nM enzyme in 50 mM HEPES (pH 7.0), 1 uM Zn2SO4, 0.01% Tween20; Use BioRaptr to dispense into Aurora black, clear bottom low base 1536-well plates
2; Compounds; 23 nL; Use Pin Tool (Wako) to transfer DMSO control and library compounds in DMSO
4; Reagent; 2 uL of 50 uM nitrocefin
6; Detector; Absorbance at 485 nm (bandwidth = 5 nm, 25 flashes/well) on Tecan Infinity
NOTES (numbers refer to sequence above)
1; Column 1 of each plate received assay buffer without enzyme and columns 2-48 received enzyme for a final assay concentration of 2 nM.
2; Control plate contained DMSO in columns 1, 2, 3, and 4.
3; Compound interaction with enzyme.
5; Substrate interaction with enzyme, plateau phase of kinetics.
6; Default reader settings were applied for absorbance read at 485 nm, bandwidth = 5 nm, 25 flashes/well.
Inglese J, Shamu CE, Guy RK. 2007. Reporting data from high-throughput screening of small-molecule libraries. Nat Chem Biol. doi:10.1038/nchembio0807-438
Yasgar A, Shinn P, Jadhav A, Auld D, Michael S, Zheng W, Austin CP, Inglese J, Simeonov A. 2008. Compound Management for Quantitative High-Throughput Screening. J Lab Autom 13:79 - 89. doi:10.1016/j.jala.2007.12.004
On the technique in general: qHTS replaces the single test concentration by a dilution series.
Consider `CC(=O)N[C@@H](Cc1c[nH]c2ccccc12)C(=O)OCc1cc(C(F)(F)F)cc(C(F)(F)F)c1`, for which the Potency entry is “inactive”.
Turning to `O=c1onc2cnc3ccccc3n12`, the Potency entry was “inactive”.
With `NCCS(=O)O`, the Potency entry was “inactive”.
The value for `CCCCS(=N)(=O)CC[C@H](N)C(=O)O` (stereo not given in full) was “inactive”; that for `COc1cc(N)c(Cl)cc1C(=O)OCCN1CCCCC1` was “inactive”; that for `c1ccc(CN2CCC3(CCCc4ccccc43)CC2)cc1` was “inactive”.
Under `NCCNS(=O)(=O)c1cccc2c(Cl)cccc12` stands “inactive”.
As for `Nc1ccc(N2C(=O)c3ccccc3C2=O)c(Cl)c1`, the Potency entry is “inactive”.
Under `COc1cc([C@@H]2c3cc4c(cc3[C@H](O)C3COC(=O)[C@@H]32)OCO4)cc(OC)c1OC` (stereo not given in full) stands “inactive”.
Consider `O=C1Cc2c([nH]c3ccc(Br)cc23)-c2ccccc2N1`, for which the Potency entry was “inactive”.
For the molecule `N#Cc1cc2nc(O)c(O)nc2cc1[N+](=O)[O-]`, the Potency entry is “inactive”.
Under `NC(N)=NC(N)=Nc1cccc(Cl)c1` stands “inactive”; under `CC(=O)C(C)=O`, “inactive”; under `CCSC(=N)N`, “inactive”.
The value for `CCCC[C@@]1(C2CCCC2)Cc2cc(OCC(=O)O)c(Cl)c(Cl)c2C1=O` was “inactive”; that for `C/C(=C\c1ccc(C(=O)O)cc1)c1ccc2c(c1)C(C)(C)CCC2(C)C` was “inactive”; that for `CC[N+](CC)(CC)CC(=O)Nc1c(C)cccc1C` was “inactive”.
For `Nc1ccc(-c2nc3ccc(-c4nc5ccc(N)cc5[nH]4)cc3[nH]2)cc1`, the Potency entry is “inactive”.
Regarding `O=C(O)C1CN(CCCP(=O)(O)O)CCN1` (stereo not given), the Potency result is “inactive”.
The value for `NCCC1CCCC(CCN)N1` (stereo not given) was “inactive”.
Under `CNC(=O)c1cc2c(cn1)[nH]c1ccccc12` stands “inactive”; under `NC/C=C\C(=O)O`, “inactive”; under `COCc1nc2c([nH]1)c(=O)n(C)c(=O)n2CC(C)C`, “inactive”.
The value for `O=C(O)C1CCNCC1` was “inactive”; that for `NCCCCN=C(N)N` was “inactive”.
Consider `C[N+](C)(C)CC=O`, for which the Potency entry is “inactive”.
As for `NC[C@@H]1O[C@H](c2ccccc2)Cc2c1ccc(O)c2O`, the Potency entry is “inactive”.
Turning to `N[C@@H](CCCC(=O)O)C(=O)O`, the Potency result is “inactive”.
The value for `N#Cc1cc([N+](=O)[O-])c2sc(C(N)=O)[n+]([O-])c2c1` was “inactive”.
The value for `Cc1nc(N=Nc2ccc(C(=O)O)cc2)c(COP(=O)(O)O)c(C=O)c1O` was “inactive”; that for `COc1cc(CNC(=O)CCCCCCC(C)C)ccc1O` was “inactive”; that for `CCCCCC[C@@H]([C@@H](C)O)n1cnc2c(N)ncnc21` was “inactive”.
Under `CCCCCCCCCCC/C=C\C(C)(C)/C=C\CCCC(=O)O` stands “inactive”.
As to `CC(=O)NNC(=O)N1Cc2ccccc2Oc2ccc(Cl)cc21`, the Potency result was “inactive”.
Regarding `COc1ccccc1N1CCN(CCCCNC(=O)c2ccc3ccccc3c2)CC1`, the Potency entry was “inactive”.
On to `C[C@H]1CC2C3CCC4=CC(=O)C=C[C@]4(C)[C@@]3(Cl)[C@@H](O)C[C@]2(C)[C@@]1(O)C(=O)CO` (stereo not given in full), for which the Potency result was “inactive”.
Consider `O=C(O)C1=CCNCC1`, for which the Potency result is “inactive”.
Under `Clc1nccc2c1ccc1ccccc12` stands “inactive”.
On to `CCC1(O)CC2CN(CCc3c([nH]c4ccccc34)[C@@](C(=O)OC)(c3cc4c(cc3OC)N(C=O)C3[C@]45CCN4CC=C[C@@](CC)([C@@H](OC(C)=O)[C@]3(O)C(=O)OC)[C@H]45)C2)C1` (stereo not given in full), for which the Potency entry was “inactive”.
Under `CCCOC(=O)c1c(-c2ccccc2)nc(CC)c(C(=O)SCC)c1CCC` stands “inactive”.
